Experimental data reported in the supplement of paper PMC7669877.
± gives the uncertainty stated by the source.

These molecules were tested on Candidatus Liberibacter solanacearum in potato hairy roots (assay: relative CLso titer (% of untreated control); higher = less inhibition of bacterial titer). Details: 10 µM; 72 h.
Procedure: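 Primary screen of ~220 Spectrum collection (MicroSource) compounds at 10 µM (0.1% DMSO) on Candidatus Liberibacter solanacearum-infected potato hairy roots in multi-well plates (Gamborg B-5 medium, vacuum infiltrated, 21 °C, dark, 72 h). CLso titer was measured by qPCR of 16S rDNA normalised to potato RPL2 (2^-ddCq), pairwise-standardised against untreated controls, averaged over two biological replicates and expressed as % of untreated.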

Compound	relative CLso titer [%]
CCCCOc1ccc(C(=O)CCN2CCCCC2)cc1	156 ± 14
Nc1ncn([C@@H]2O[C@H](CO)[C@@H](O)[C@H]2O)c(=O)n1	64.8 ± 5.8
O=C(Oc1ccccc1C(=O)O)c1ccccc1O	124 ± 42
OC[C@@H](O)[C@@H](O)[C@H](O)[C@H](O)CO	70.5 ± 11
CCN(CC)C(=O)N1CCN(C)CC1	106 ± 9.8
Cc1ccc(S(=O)(=O)NC(=O)NN2CCCCCC2)cc1	83.2 ± 12
COc1cc(CNC(=O)CCCC/C=C/C(C)C)ccc1O	130 ± 4.3
CCn1nc(C(=O)O)c(=O)c2cc3c(cc21)OCO3	28.6 ± 0.62
CCOC(=O)CCC(=O)O[C@H]1[C@H](O[C@@H]2[C@@H](C)[C@H](O[C@H]3C[C@@](C)(OC)[C@@H](O)[C@H](C)O3)[C@@H](C)C(=O)O[C@H](CC)[C@@](C)(O)[C@H](O)[C@@H](C)C(=O)[C@H](C)C[C@@]2(C)O)O[C@H](C)C[C@@H]1N(C)C	169 ± 3.5
CC(=O)Oc1cc2c(s1)CCN(C(C(=O)C1CC1)c1ccccc1F)C2 (stereo not given)	55.4 ± 2.9
COC(=O)Nc1nc2cc(C(=O)c3ccccc3)ccc2[nH]1	84 ± 10
CCCNC(=O)NS(=O)(=O)c1ccc(Cl)cc1	38.9 ± 4.5
NS(=O)(=O)c1cc2c(cc1Cl)N=CNS2(=O)=O	31 ± 2.7
CC1=C(/C=C/C(C)=C/C=C/C(C)=C\C(=O)O)C(C)(C)CCC1	80.8 ± 13
CNC[C@H](O)c1ccc(O)c(O)c1	173 ± 86
CO[C@@]1(NC(=O)C2SC(=C(C(N)=O)C(=O)O)S2)C(=O)N2C(C(=O)O)=C(CSc3nnnn3C)CS[C@@H]21 (stereo not given in full)	138 ± 17
Cc1ccc(C(=O)Nc2ccc(S(=O)(=O)O)c3cc(S(=O)(=O)O)cc(S(=O)(=O)O)c23)cc1NC(=O)c1cccc(NC(=O)Nc2cccc(C(=O)Nc3cc(C(=O)Nc4ccc(S(=O)(=O)O)c5cc(S(=O)(=O)O)cc(S(=O)(=O)O)c45)ccc3C)c2)c1	141 ± 37
CCCCOc1cc(C(=O)NCCN(CC)CC)c2ccccc2n1	147 ± 76
Cc1cccc(Nc2ccccc2C(=O)O)c1C	98.7 ± 20
CN(C)CCC=C1c2ccccc2CCc2ccccc21	49 ± 2.5

Compound	relative CLso titer [%]
CO/N=C(\C(=O)N[C@@H]1C(=O)N2C(C(=O)O)=C(COC(C)=O)CS[C@H]12)c1csc(N)n1	68.6 ± 14
CC(C)(Sc1cc(C(C)(C)C)c(O)c(C(C)(C)C)c1)Sc1cc(C(C)(C)C)c(O)c(C(C)(C)C)c1	102 ± 13
O=C(O)c1cc(=O)c2c(OCC(O)COc3cccc4oc(C(=O)O)cc(=O)c34)cccc2o1	58 ± 9.1
CC(=O)Nc1nnc(S(N)(=O)=O)s1	74.1 ± 19
CC1=C(/C=C/C(C)=C/C=C/C(C)=C/CO)C(C)(C)CCC1	195 ± 25
CC/C(=C(/CC)c1ccc(O)cc1)c1ccc(O)cc1	94.4 ± 41
C[C@H]1O[C@@H](O[C@H]2[C@@H](O)C[C@H](O[C@H]3[C@@H](O)C[C@H](O[C@H]4CC[C@@]5(C)[C@H](CC[C@@H]6[C@@H]5CC[C@]5(C)[C@@H](C7=CC(=O)OC7)CC[C@]65O)C4)O[C@@H]3C)O[C@@H]2C)C[C@H](O)[C@@H]1O	231 ± 140
NC12CC3CC(CC(C3)C1)C2	42.5 ± 3.2
Cn1c(=O)c2c(ncn2CC(O)CO)n(C)c1=O (stereo not given)	128 ± 10
COc1ccc(CNc2nc(N3CCC[C@H]3CO)ncc2C(=O)NCc2ncccn2)cc1Cl	110 ± 46
Nc1ccn([C@@H]2O[C@H](CO)[C@@H](O)[C@@H]2O)c(=O)n1	83.2 ± 46
CC(C)NCC(O)COc1ccc(CC(N)=O)cc1 (stereo not given)	106 ± 58
Nc1ccc(S(=O)(=O)c2ccc(N)cc2)cc1	94.3 ± 19
CNCCCN1c2ccccc2CCc2ccccc21	144 ± 1.5
CN1CCN(C(c2ccccc2)c2ccccc2)CC1	105 ± 31
Cn1c(=O)c2c(ncn2C)n(C)c1=O	42.2 ± 4.3
Oc1ccc(Cl)c2cccnc12	36.8 ± 11
O=C(c1ccc(OCCN2CCCCC2)cc1)c1c(-c2ccc(O)cc2)sc2cc(O)ccc12	93 ± 3.9
CC(C)(Oc1ccc(CCNC(=O)c2ccc(Cl)cc2)cc1)C(=O)O	153 ± 64
C=C1CC[C@H](O)C/C1=C/C=C1\CCC[C@]2(C)[C@@H]([C@H](C)/C=C/[C@H](C)C(C)C)CC[C@@H]12	113 ± 37
